aSyn yeast inh – inhibitors of alpha-synuclein toxicity in yeast; Potency, µM (highest dose often 46.1 µM), for inactives: top-dose growth rescue (activation), most hits filed as activators; actives 0.14% (n = 370,000); Yeast expressing alpha-synuclein, growth rescue, BacTiter-Glo, 24 h; AID 652106; also: % of control where 0% means no effect; nearly all actives have a fitted effect of over 65% in size
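Readout is rescue of growth in alpha-synuclein-expressing yeast, so inhibitors of toxicity appear as activators. Growth after 24 hr at 30 deg C in galactose medium is quantified by luminescence.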
TDP43 rescue – rescues yeast growth from TDP-43 toxicity; TDP-43 expressing yeast growth rescue, BacTiter-Glo, 24 h; Potency, µM (top dose mostly 46.1 µM), for the others: top-dose growth rescue (activation), hits mostly activators; actives 1.8% (n = 410,000); AID 652104; also: % of control where 0% means no effect; nearly all actives have a fitted effect of over 50% in size
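Yeast cells expressing TDP-43 under galactose induction are exposed to compounds for 24 hr at 30 deg C. BacTiter-Glo luminescence measures growth, so protective compounds score as activators.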
Mito fusion act – mitochondrial division inhibition or fusion activation | S. cerevisiae fusion-defective mutant growth rescue, CellTiterGlo 48 h | Potency, µM (highest dose often 46.1 µM), inactives show at the top dose growth rescue (activation), hits mostly activators | actives 0.23% (n = 320,000); also: % of control where 0% means no effect; nearly all actives have a fitted effect of over 45% in size
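Compounds are tested for their ability to restore growth of mitochondrial fusion-defective yeast strains at non-permissive 37C in YPEG medium over 48 hours. Viability is quantified by luciferase luminescence.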
ERG-DNA inh – inhibitors of human ERG Ets domain-DNA interaction. Potency, µM (highest dose often 76.9 µM), without a hit: at the top dose FP activity, negative = inhibition, most hits filed as inhibitors. fluorescence polarization, His-ERG Ets domain / labelled DNA. P11308. AID 624246. actives 0.028% (n = 370,000); active = well fitted inhibition curve with a large enough effect in the polarisation, with a control signal flat; inconclusive = small, poorly fitted or top-dose-only effect, or effect the other way, or a change in a side signal; inactive = no such curve, though single readings can be large or run the other way; the % refers to the polarisation;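 also: polarization taken with two DNA probes labelled with fluorescein and Texas red; % of control where 0% means no effect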
Target sequence (P11308 whole entry, looked up, the tested form may be a part): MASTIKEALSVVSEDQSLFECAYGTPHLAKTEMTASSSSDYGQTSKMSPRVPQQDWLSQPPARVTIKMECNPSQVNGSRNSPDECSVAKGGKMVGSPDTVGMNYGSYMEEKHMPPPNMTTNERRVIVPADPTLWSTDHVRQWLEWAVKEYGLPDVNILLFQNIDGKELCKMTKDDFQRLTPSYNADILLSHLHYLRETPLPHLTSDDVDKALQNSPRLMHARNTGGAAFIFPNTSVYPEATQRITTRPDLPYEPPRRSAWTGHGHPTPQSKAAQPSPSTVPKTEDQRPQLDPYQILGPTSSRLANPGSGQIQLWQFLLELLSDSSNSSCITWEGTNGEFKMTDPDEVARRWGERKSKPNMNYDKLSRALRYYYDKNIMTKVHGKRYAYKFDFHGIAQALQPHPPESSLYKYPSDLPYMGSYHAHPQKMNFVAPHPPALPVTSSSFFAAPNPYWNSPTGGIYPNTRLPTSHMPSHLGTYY
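His-tagged ERG Ets domain (1 uM in the protein solution; 300mM KCl, 50mM Tris-HCl, 1mM EDTA, 1mM DTT, pH 7.5) received compound, then a probe mix of 5 nM fluorescein-DNA and 100nM Texas-615-DNA. Fluorescence polarization was read for both dyes.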
FUS suppressor – FUS proteinopathy suppression in yeast. Potency, µM (titrated, usually from 76.6 µM), actives largely listed as activators. actives 0.24% (n = 390,000). S. cerevisiae FUS-expressing, growth rescue, OD600, 24 h;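 also: plate controls were DMSO vehicle for no effect and reference control for full effect; nearly all actives have a fitted effect of over 55% in size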
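Compound concentration series was pinned onto galactose-induced FUS-expressing yeast seeded at OD 0.005. Plates sat 24hr at 30C; absorbance at 600 nm gave growth. DMSO served as background control.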
Abeta rescue – compounds reversing amyloid beta toxicity in yeast. yeast expressing A-beta42, growth rescue, OD600, 48 h; response scale: 0% DMSO, 100% iron-clioquinol control. Potency, µM (top dose mostly 46.1 µM), usual class: activators. actives 0.063% (n = 410,000). AID 1347071; also: nearly all actives have a fitted effect of over 55% in size
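Yeast A-beta toxicity model in growth medium with pinned compounds, 48 h at 30 C; growth read as absorbance at 600 nm. Normalized to FeCl3/clioquinol equimolar mix (positive) and DMSO (negative).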
Starred values were filed as active, the others as inactive; i = inactive; ? = inconclusive; / = not tested or not shown; ! = not confirmed by another sample. Only some compounds are listed: those with a hit (about 2.2% of all), similar ones and a draw of the others. Unless noted, calls follow the shape of the dose curve; as a rule, active = well fitted curve in the direction sought with a large enough effect; inconclusive = small, poorly fitted or top-dose-only effect, or another doubt; inactive = no such curve, though single readings can be large; an effect the other way counts as inactive or inconclusive. Potency is read from the fitted curve at half-maximal effect.

SMILES	aSyn yeast inh	TDP43 rescue	Mito fusion act	ERG-DNA inh	FUS suppressor	Abeta rescue
COC(=O)C1=C(c2ccc3ccccc3c2)C[C@@H]2CC[C@H]1N2C(=O)N1CCC(C)CC1	-1%	25µM*	12%	1%	i	i
CN1C(=O)N(C)C(=O)C2(Cc3c(nc4ccccn4c3=O)N3CCC(Cc4ccccc4)CC32)C1=O (stereo unspecified)	/	/	16%	/	/	/
CCOC(=O)[C@]12Cc3c(cc(OC)c(OC)c3OC)[C@H]1N(C)C(=O)c1cc(OC)ccc12	0%	18µM*	/	/	i	i
CN(N=O)c1ccc(O)c(O)c1	2%	/	?	/	/	/
COC(=O)C1=C(c2ccc(OC(F)(F)F)cc2)C[C@@H]2CC[C@H]1N2C(=O)NC1CCCCC1	-10%	18µM*	?	-2%	i	i
O=C(Nc1ccc(Cl)cc1)Nc1nccs1	-3%	20µM*	4%	0%	i	i
O=C(Nc1ccc2nc(SCC(=O)N3CCCc4ccccc43)sc2c1)c1ccccc1F	/	?	/	5%	i	i
CC(C)[C@@]1(NC(=O)[C@@H]2C=C3c4cccc5[nH]cc(c45)C[C@H]3N(C)C2)O[C@@]2(O)[C@@H]3CCCN3C(=O)[C@H](Cc3ccccc3)N2C1=O	/	/	-2%	/	/	/
Cc1nc2cc([N+](=O)[O-])ccc2c(=O)n1-c1ccc(Br)cc1	-1%	-1%	0%	-4%	i	i
CCS(=O)(=O)N1CCN(C2CCC(C)CC2)CC1 (stereo unspecified)	0%	-18%	-2%	/	i	i
COC(=O)C1=C(c2ccc(-c3ccccc3)c(F)c2)C[C@@H]2CC[C@H]1N2C(=O)NCCCOC(C)C	11%	23%	?	-6%	?	i
Cc1cccc(-n2c(-c3cccs3)nc3ccccc3c2=O)c1	12%	20µM*	17%	-3%	i	i
C[C@@H]1CCC2[C@@H](C)C(=O)O[C@@H]3OC4(C)CCC1[C@@]23OO4 (stereo partly specified)	0%	7.9µM*	/	-14%	i	i
COc1ccc(Cn2c(O)c(/C=N/NC(=O)c3ccccc3)c(=O)[nH]c2=O)cc1	-13%	17%	1%	1%	i	i
Cc1ccc(NC(=O)C2CCCN2S(=O)(=O)c2ccc3c(c2)CCCC(=O)N3)cc1Cl (stereo unspecified)	/	5%	/	?	i	i
O=C(O)COc1ccccc1	-11%	4%	-9%	5%	i	i
S=C(S)N1CCCC1	?	1%	-82%	-3%	i	i
O=S(=O)(c1cc(Cl)cc(Cl)c1)N1Cc2cc(-c3ccccc3)ccc2-n2nncc2C1	-3%	15%	/	/	i	i
O=S(=O)(c1ccccc1C(F)(F)F)N1CCN(c2ncnc3sccc23)CC1	20%	13µM*	/	7%	i	i
COc1c(C)cc(Br)cc1C(=O)Nc1ccc(-c2nc3ncccc3o2)cc1	/	?	/	4%	i	i
Cc1oc(-c2ccccc2)nc1CN1C(=O)C(C)N=C(c2ccccc2F)c2cc(Cl)ccc21 (stereo unspecified)	-29%	?	25%	7%	i	i
Brc1c(Br)c(Br)c2n[nH]nc2c1Br	-46%	/	4.6µM*	/	/	/
C[C@]12CC[C@H](O)C[C@@H]1CC[C@@H]1[C@@H]2CC[C@]2(C)[C@@H](C(=O)O)C[C@@H]12	-7%	?	4%	-7%	i	i
C#CC1(O)C=CC2C3CCC4=CC(=O)CCC4C3CCC21CC (stereo unspecified)	16%	14µM*	-48%	7%	i	i
Cn1c(=O)oc2cc(S(=O)(=O)N3CCC(C(=O)N4CCN(c5ccc(F)cc5)CC4)CC3)ccc21	?	14%	-5%	6%	i	i
SMILES	aSyn yeast inh	TDP43 rescue	Mito fusion act	ERG-DNA inh	FUS suppressor	Abeta rescue
CC(C)[C@@]1(NC(=O)[C@@H]2C[C@@H]3c4cccc5[nH]cc(c45)C[C@H]3N(C)C2)O[C@@]2(O)[C@@H]3CCCN3C(=O)[C@H](Cc3ccccc3)N2C1=O	1%	0%	23µM*!	-12%	?	i
CC(C)(O)[C@@H]1C2OC(=O)[C@@H]1[C@]1(O)C[C@H]3O[C@]34C(=O)O[C@H]2[C@]14C (tested in a mixture with another compound)	3%	/	-4%	/	/	/
O=S(=O)(c1cccc2ccccc12)N1Cc2ccccc2-n2nncc2C1	0%	20µM*	/	/	i	i
Cc1c(C(=O)c2cccc3ccccc23)c2cccc3c2n1[C@H](CN1CCOCC1)CO3	16%	25µM*	9.2µM*	-15%	i	i
COc1ccc(C/C(=N\OC(C)=O)c2ccc(OC)cc2)cc1	-19%	?	-4%	1%	i	i
C[C@@H]1CN([C@@H](C)CO)C(=O)CCCn2nncc2CO[C@H]1CN(C)C(=O)Nc1ccc(N2CCCCC2)cc1	?	12%	/	/	i	i
C[C@H]1CC[C@@]2(C)[C@@H](CC[C@@H]3[C@@H]2CC[C@]2(C)[C@@H](O)CC[C@@H]32)C1	?	24%	13µM*	12%	i	i
O=C(CN1CCOCC1)c1cccc2ccccc12	2%	6%	-4%	-7%	i	i
O=C1NCCOC(=O)[C@H](Cc2ccc(F)cc2)CC/C=C/C[C@@H]1CC(=O)N(CCO)Cc1ccccc1	4%	13%	/	6%	?	i
COc1ccc(CC2NCC(O)C2OC(C)=O)cc1 (stereo unspecified)	?	13µM*	/	1%	i	i
O=[N+]([O-])c1ccc2c(c1)Cc1cc(O)ccc1-2	1%	3.5µM*	/	-9%	/	i
COC(=O)[C@@H]1N=C(c2ccc(OC)cc2)O[C@]12C(=O)N(Cc1ccc(OC)cc1)c1ccccc12	2%	-18%	/	/	14µM*	i
OC1CCC(Nc2ccn3nc(-c4cccc(OCc5ccccc5)c4)cc3n2)CC1 (stereo unspecified)	-20%	35µM*	/	/	?	i
CC(C(=O)O)c1ccc(-c2ccccc2)c(F)c1 (stereo unspecified)	-12%	16µM*	2%	-12%	i	i
